D2 PAM-1: Beta-Arrestin HTS for Positive Allosteric Modulators of the Human D2 Dopamine Receptor: Potentiators; 360,000 compounds, 0.23% hits; DiscoveRx D2 beta-arrestin cells, luminescence, 90 min; 100% = 57 uM dopamine signal; AID 624464, 2012; D(2) dopamine receptor (Homo sapiens), P14416; potentiation, % (test concentration not listed); in the data active = potentiation above about 50%; inconclusive = mostly about 30% to 49%
Target sequence (P14416 whole entry, looked up): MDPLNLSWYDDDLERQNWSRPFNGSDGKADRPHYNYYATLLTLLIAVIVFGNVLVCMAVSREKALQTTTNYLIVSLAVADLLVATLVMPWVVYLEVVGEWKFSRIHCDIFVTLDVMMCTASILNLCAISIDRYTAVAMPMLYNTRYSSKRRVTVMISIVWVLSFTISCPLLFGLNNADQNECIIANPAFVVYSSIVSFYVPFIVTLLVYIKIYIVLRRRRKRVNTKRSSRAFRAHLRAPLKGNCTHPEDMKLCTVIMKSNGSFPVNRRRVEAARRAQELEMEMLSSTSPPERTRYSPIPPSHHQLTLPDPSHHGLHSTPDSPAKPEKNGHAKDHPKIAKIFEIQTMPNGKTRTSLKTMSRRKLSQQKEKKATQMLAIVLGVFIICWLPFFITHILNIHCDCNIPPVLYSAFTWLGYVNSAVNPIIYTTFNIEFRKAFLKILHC
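PathHunter beta-arrestin assay in DiscoveRx D2 cells. Compounds were added with an EC20 of dopamine (50 nM final) for 90 min at 37 deg C. Luminescence was read 1 h after detection reagent, with 57 uM dopamine as the EC100 control.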
D2 ag-1: Beta-Arrestin HTS for Positive Allosteric Modulators of the Human D2 Dopamine Receptor: Agonists. D(2) dopamine receptor (Homo sapiens), P14416. 360,000 compounds, 0.084% hits. activation, % (no concentration beside the values). DiscoveRx PathHunter D2 beta-arrestin, luminescence, 90 min; 100% = 57 uM dopamine signal. AID 624465, 2012; in the data active = activation above about 40%; inconclusive = between about 15% and that limit
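Agonist mode: compounds alone added to overnight-plated D2 PathHunter cells for 90 min at 37 C, with 57 uM final dopamine (EC100) defining full response. Beta-arrestin recruitment detected by chemiluminescent reagent, read after 1 h at ambient temperature.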
D2 ag-2: HTS Assay for Allosteric Agonists of the Human D2 Dopamine Receptor: Primary Screen for Agonists | 340,000 compounds, 0.53% hits | HEK293 T-REx D2 cells, calcium flux agonist mode | activation, % at 2 µM | D(2) dopamine receptor (Homo sapiens), P14416;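 active = activation over 3 SD above normal in the single-dose calcium agonist read, cut at about 30% in these data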; note: 0% is about no effect
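Tetracycline-induced HEK293 Trex cells with D2 receptor force-coupled to calcium signaling, plated overnight at 30 C and loaded with no-wash calcium dye. Calcium flux read kinetically for 180 s after compound addition; responses flag agonists.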
D2 PAM-2: HTS Assay for Positive Allosteric Modulators of the Human D2 Dopamine Receptor: Primary Screen for Potentiators | HEK293 T-REx D2, calcium flux, EC20 dopamine potentiation | 340,000 compounds, 0.34% hits | D(2) dopamine receptor (Homo sapiens), P14416 | potentiation, % at 10 µM;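 active = potentiation over 3 SD above the plate norm, cut at about 30% in these data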; note: 0% is about no effect
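Potentiation of an EC20 dopamine calcium response measured kinetically over 180 s, after a preceding 180 s compound-only read flagging agonists. Cells: inducible Hek293 Trex D2 line, 4000/well, cultured overnight at 30 C before dye loading.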
D2 antag: HTS Assay for Allosteric Antagonists of the Human D2 Dopamine Receptor: Primary Screen for Antagonists; D(2) dopamine receptor (Homo sapiens), P14416; AID 485344, 2010; inhibition, % at 10 µM; HEK293 TREx D2 cells, calcium flux, dopamine EC80; 340,000 compounds, 2% hits; in the data active = inhibition above about 30%; inactive = below that, where a call was filed; note: 0% is about no effect
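Measurement of antagonist activity uses fluorescent calcium dye in inducible HEK293 T-REx D2 cells: 10 s baseline, compound addition with 180 s read, EC80 dopamine addition with a further 180 s read.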
Numbers without * were called inactive; ? = inconclusive; nt = not tested or not shown. An excerpt weighted towards active compounds, which were near 2.4% of everything screened.

SMILES	D2 PAM-1	D2 ag-1	D2 ag-2	D2 PAM-2	D2 antag
Cc1[nH]c2ccccc2c1C(c1ccncc1)N1CCN(c2ccccn2)CC1 (configuration not stated)	3	0	35*	-21	15
O=C(COc1ccccc1)OCC(=O)c1ccc(S(=O)(=O)N2CCCCC2)cc1	-35	-9	0	2	31*
CC(C)CNC(=O)C1=CC(c2ccc3c(c2)OCO3)=NS(=O)(=O)N1C	nt	nt	4	2	nt
COc1ccc(N2CCC(CNS(=O)(=O)c3cccc(C(F)(F)F)c3)C2)cc1 (configuration not stated)	-7	2	4	nt	38*
COc1ccc(NC(=O)CSc2nc(-c3ccc(OC)cc3)cc(=O)[nH]2)cc1	nt	nt	-2	11	nt
O=C(NCCN1CCOCC1)C12CC3CC(C1)CC(c1ccccc1)(C3)C2	-10	1	0	1	38*
COc1ccc(-c2nc(SCC(=O)NC(C)CCc3ccccc3)n[nH]2)cc1 (configuration not stated)	nt	nt	nt	-5	nt
Clc1ccc(-c2cc3ncc4c(n3n2)-c2ccccc2OC4)cc1	nt	nt	0	-2	nt
Cc1cccc(NC(=O)c2cn(-c3ccccc3)nc2-c2ccccc2)c1	-26	-5	-1	-19	40*
COc1ccc(N2C(N)=NC(N)=NC2(C)C)cc1	-4	-3	-1	31*	-13
COC(=O)c1c(NC(=O)CN2C(=O)NC3(CCC(C)CC3)C2=O)sc2c1CCC2 (configuration not stated)	-1	2	0	-16	-13
CC(=O)Nc1ccc(SCCN2CC[C@@H](O)CCC2=O)cc1	0	-2	0	19	-11
O=S(=O)(Nc1cccc(-c2ccc(N3CCCCC3)nn2)c1)c1ccc(Cl)s1	nt	nt	0	-1	nt
CCOC(=O)c1ccccc1NC(=O)N1CCN(Cc2cc(=O)n3nc(-c4ccccc4)sc3n2)CC1	nt	nt	nt	6	nt
C=CCN(c1ccc(C(=O)Nc2cccc([N+](=O)[O-])c2)cc1)S(C)(=O)=O	-17	2	0	-29	37*
CCc1ccc(-c2cc(C)no2)cc1S(=O)(=O)NCc1ccc(OC)cc1	nt	nt	0	-4	nt
Clc1cccc(OCCCCN2CCCCC2)c1	-4	-4	1	-25	77*
CC1CC(C)CN(CCCNC(=O)c2ccc3c(c2)NC(=O)CS3)C1 (configuration not stated)	-30	-1	0	-8	48*
CCC(C)c1ccccc1OCCCNC1CCCC1 (configuration not stated)	-8	-7	2	-26	78*
COc1cccc(CCNC(=O)c2cnc3sc(N4CCOCC4)nn3c2=O)c1	nt	nt	-1	0	nt
O=C(NC1CCCCC1)c1ccc(-c2ccccc2[N+](=O)[O-])o1	-18	2	-1	-23	59*
CCOc1ccc(CCn2c(-c3ccco3)nc3ccccc3c2=O)cc1OCC	1	-2	0	-23	36*
CCN1CCN(c2nc(N(C)c3ccccc3)nc(N)c2[N+](=O)[O-])CC1	-14	-2	5	-19	49*
O=C(NCC1CCCO1)c1cc2c([nH]c3ccccc32)c(-c2cccc(Br)c2)n1 (configuration not stated)	-64	6	-1	-19	34*
Cc1cc(C)n2nc(SCc3ncc(-c4ccccc4)o3)nc2n1	-13	-6	0	11	-7
SMILES	D2 PAM-1	D2 ag-1	D2 ag-2	D2 PAM-2	D2 antag
CCOC(=O)C1(CC2CC2)CCN(Cc2cn[nH]c2-c2cccc(F)c2)CC1	-18	-2	-1	-6	0
O=C(N/N=C/c1ccccc1[N+](=O)[O-])c1cccs1	-2	2	0	-13	-19
O=C(Nc1cc2c(cc1C(=O)c1cccc(Br)c1)OCCO2)c1ccccc1F	nt	nt	-1	6	nt
COc1ccc(-c2c(C)c3ccc(O)c(CN4CCC(C)CC4)c3oc2=O)cc1OC	nt	nt	0	16	nt
O=C(O)c1ccccc1-c1ccccc1C(=O)Nc1ccccc1	16	0	-1	3	19
Cc1ccc(NC(=S)NC2CCN(Cc3ccccc3)CC2)cc1C	?	-9	3	-24	78*
